Test results published in PubChem BioAssay (NCI).
Compounds without any hit were thinned out: in the full panel of roughly 83,000, 20% have a hit.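 96-well plates, one dose, 48 hours. Percent growth reported; active if below 10.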 Active and inactive are the calls of the source.

How the values were obtained:
Assay in all cases: NCI-60 one-dose screen, 48 h (100 = growth as untreated, 0 = no growth, -100 = all killed)
Conditions in all cases: 10 µM unless noted
SK-MEL-2 melanoma = test system: SK-MEL-2 melanoma
EKVX NSCLC = test system: EKVX NSCLC
SN12C renal = test system: SN12C renal
UO-31 renal = test system: UO-31 renal
TK-10 renal = test system: TK-10 renal
ACHN renal = test system: ACHN renal
A498 renal = test system: A498 renal
CCRF-CEM leukemia = test system: CCRF-CEM leukemia
MOLT-4 leukemia = test system: MOLT-4 leukemia
CAKI-1 renal = test system: CAKI-1 renal

Measured: growth

COc1cc(C(=O)/C=C/c2c(C)n([O-])c3ccc(Cl)cc3[n+]2=O)cc(OC)c1OC
active: CCRF-CEM leukemia -30.6% | MOLT-4 leukemia 6.41%
inactive: SK-MEL-2 melanoma 59.6% | EKVX NSCLC 80.9% | SN12C renal 56.3% | UO-31 renal 43% | TK-10 renal 46.1% | ACHN renal 53.5% | A498 renal 100%

COc1ccc2c(c1)OC13Oc4cc(OC)ccc4C=C1CCCC3=C2
inactive: SK-MEL-2 melanoma 15.7% | EKVX NSCLC 39.7% | SN12C renal 44.1% | UO-31 renal 36.3% | TK-10 renal 47% | ACHN renal 25.3% | A498 renal 69.8%
active: CCRF-CEM leukemia 5.97% | MOLT-4 leukemia -3.56%

Cn1c2c(Cl)c(Cl)ccc2c2cc(N)[nH]c(=O)c21
inactive: EKVX NSCLC 59.9% | SN12C renal 92% | UO-31 renal 54.4% | TK-10 renal 120% | ACHN renal 82.6% | A498 renal 56.5% | CCRF-CEM leukemia 81.3%
active: CAKI-1 renal -23.4%

O=C(Nc1ccc(Nc2ncccn2)cc1)NC1C=c2ccccc2=CC1 (stereo not given)
inactive: SK-MEL-2 melanoma 102% | EKVX NSCLC 106% | SN12C renal 92.5% | UO-31 renal 80.5% | TK-10 renal 112% | ACHN renal 105% | A498 renal 96.9% | CCRF-CEM leukemia 90% | MOLT-4 leukemia 87.5%

O=C(OC(OC(=O)c1cc(Cl)cc(Cl)c1)c1cccc2ccccc12)c1ccccc1 (stereo not given)
inactive: SK-MEL-2 melanoma 91.1% | EKVX NSCLC 97.7% | SN12C renal 97.5% | UO-31 renal 75.6% | TK-10 renal 90.7% | ACHN renal 102% | A498 renal 84.8% | CCRF-CEM leukemia 93.6% | MOLT-4 leukemia 103%

CC1NC(=S)NC(=O)/C1=C/c1cc(=O)oc2c1ccc1ccccc12 (stereo not given)
inactive: SK-MEL-2 melanoma 91% | EKVX NSCLC 88.7% | SN12C renal 95.6% | UO-31 renal 73.6% | TK-10 renal 123% | ACHN renal 95.6% | A498 renal 101% | CCRF-CEM leukemia 81% | MOLT-4 leukemia 88.6%

COc1ccc(Nc2nc(N)nc3c2CCc2occc2-3)cc1
inactive: SK-MEL-2 melanoma 106% | EKVX NSCLC 84.1% | SN12C renal 99.5% | UO-31 renal 83.7% | TK-10 renal 121% | ACHN renal 104% | A498 renal 98.2% | CCRF-CEM leukemia 97.3% | MOLT-4 leukemia 94.3%

COc1cccc(C(Cc2ccccc2)Nc2ccccc2)c1OC (stereo not given)
inactive: SK-MEL-2 melanoma 83% | EKVX NSCLC 96.1% | SN12C renal 103% | UO-31 renal 85.4% | TK-10 renal 96.7% | ACHN renal 106% | A498 renal 90% | MOLT-4 leukemia 78.6%

C=CCn1c(SCC(=O)Nc2ccc(C(=O)/C=C/c3cc(OC)c(OC)c(OC)c3)cc2)nnc1-c1cc(OC)c(OC)c(OC)c1
active: CCRF-CEM leukemia 1.85%
inactive: SK-MEL-2 melanoma 80.9% | EKVX NSCLC 51.8% | SN12C renal 33.8% | UO-31 renal 42% | TK-10 renal 87.3% | ACHN renal 37.8% | A498 renal 55.8% | MOLT-4 leukemia 12.3%

[2H]C1([2H])NC([2H])([2H])C([2H])([2H])N(c2ccc(Nc3ncc4cc(C(=O)N(C)C)n(C5CCCC5)c4n3)nc2)C1([2H])[2H]
inactive: SK-MEL-2 melanoma 94.3% | EKVX NSCLC 65.2% | SN12C renal 74.9% | UO-31 renal 61.2% | TK-10 renal 43% | ACHN renal 57.4% | CCRF-CEM leukemia 54.1%
active: MOLT-4 leukemia 8.74%

CC(=O)CCSc1ccc(OC(C)=O)cc1
inactive: SK-MEL-2 melanoma 99.5% | EKVX NSCLC 105% | SN12C renal 101% | UO-31 renal 87.3% | TK-10 renal 96.3% | ACHN renal 103% | A498 renal 95.8% | CCRF-CEM leukemia 75.3% | MOLT-4 leukemia 94.1%

C=C(C)[C@@H]1CC[C@]2(C(=O)O)CC[C@]3(C)[C@H](CC[C@@H]4[C@@]5(C)C[C@@H](CC#Cc6ccc(Br)cc6)C(=O)C(C)(C)[C@@H]5CC[C@]43C)[C@@H]12
active: SK-MEL-2 melanoma -12.6% | SN12C renal 4.51% | A498 renal -4.41%
inactive: EKVX NSCLC 52.1% | UO-31 renal 68% | TK-10 renal 62% | ACHN renal 65% | CCRF-CEM leukemia 28.9% | MOLT-4 leukemia 31.9%

CN(C)c1ccc(-c2c(C#N)c(N)n3nc(N)c(C#N)c3c2C#N)cc1
inactive: SK-MEL-2 melanoma 88.3% | EKVX NSCLC 76.5% | SN12C renal 72.3% | UO-31 renal 75.5% | TK-10 renal 82.4% | ACHN renal 86.5% | A498 renal 106% | CCRF-CEM leukemia 94% | MOLT-4 leukemia 90%

COc1ccc2nc(N=Nc3c(O)ccc4ccccc34)sc2c1
inactive: SK-MEL-2 melanoma 59.3% | EKVX NSCLC 17.8% | SN12C renal 50.4% | UO-31 renal 20.7% | TK-10 renal 69.1% | ACHN renal 17.2% | CCRF-CEM leukemia 31.3% | MOLT-4 leukemia 19.9%

CCCCCCCC(=O)Nc1nc2[nH]c(CN3CCN(Cc4cccc(I)c4)CC3)c(CN3CCN(Cc4cccc(I)c4)CC3)c2c(=O)[nH]1
active: SK-MEL-2 melanoma -34% | EKVX NSCLC -44.5% | SN12C renal -87.3% | UO-31 renal -99.9% | TK-10 renal -91.9% | ACHN renal -98.9% | CCRF-CEM leukemia 1.17% | MOLT-4 leukemia -36%
inactive: A498 renal 45.5%

CC(=O)[C@@H]1CC[C@]2(C(=O)n3ccnc3)CC[C@]3(C)[C@H](CC[C@@H]4[C@@]5(C)Cc6c([nH]c7ccccc67)C(C)(C)[C@@H]5CC[C@]43C)[C@@H]12
inactive: SK-MEL-2 melanoma 91.2% | EKVX NSCLC 75.2% | SN12C renal 94.2% | UO-31 renal 63.6% | TK-10 renal 102% | ACHN renal 83.5% | A498 renal 99% | CCRF-CEM leukemia 99.5% | MOLT-4 leukemia 74.1%

O=C1Nc2ccccc2/C1=N/c1nc(-c2ccc(Cl)cc2)cs1
inactive: SK-MEL-2 melanoma 88.2% | EKVX NSCLC 60.2% | SN12C renal 79.1% | UO-31 renal 52.2% | TK-10 renal 87.9% | ACHN renal 80.2% | CCRF-CEM leukemia 41% | MOLT-4 leukemia 25%

CCOC(=O)c1c(C)nc2c(c1N)C(=O)C(=O)N2Cc1ccc(C(F)(F)F)cc1
inactive: SK-MEL-2 melanoma 77% | EKVX NSCLC 79.5% | SN12C renal 74.1% | UO-31 renal 54.1% | TK-10 renal 107% | ACHN renal 69.7% | A498 renal 72.6% | CCRF-CEM leukemia 39.4% | MOLT-4 leukemia 60.1%

Cc1nccc2c3ccc(OCc4cn(-c5ccc(Cl)cc5)nn4)cc3n(CCCc3ccccc3)c12
inactive: SK-MEL-2 melanoma 90.8% | EKVX NSCLC 66.3% | A498 renal 87.5% | MOLT-4 leukemia 18.2%
active: SN12C renal 6.96% | UO-31 renal -87.1% | TK-10 renal -16.1% | ACHN renal -20.4% | CCRF-CEM leukemia 2.43%

C=C1C(=O)O[C@H]2[C@H]1CC/C(COC(=O)/C=C/c1c[nH]c3ccccc13)=C\CC[C@@]1(C)O[C@@H]21
active: SK-MEL-2 melanoma -83.7% | EKVX NSCLC -41.4% | SN12C renal -54% | UO-31 renal -100% | TK-10 renal -99.2% | ACHN renal -100% | A498 renal -98.8% | CCRF-CEM leukemia 2.46% | MOLT-4 leukemia 5.13%

CCOC(=O)N1CCc2c(sc3nc4nc[nH]n4c(=O)c23)C1
inactive: SK-MEL-2 melanoma 96.6% | EKVX NSCLC 92.4% | SN12C renal 97.3% | UO-31 renal 81.9% | TK-10 renal 105% | ACHN renal 103% | CCRF-CEM leukemia 97.8% | MOLT-4 leukemia 100%

OC(c1ccccc1)c1ccccn1 (stereo not given)
inactive: SK-MEL-2 melanoma 104% | EKVX NSCLC 98.8% | SN12C renal 99.6% | UO-31 renal 93.1% | TK-10 renal 99.3% | ACHN renal 108% | A498 renal 98.5% | CCRF-CEM leukemia 88.7% | MOLT-4 leukemia 96.8%

O=C1C(=O)c2c(nc3ncccn23)-c2ccccc21
active: SK-MEL-2 melanoma -58.9% | EKVX NSCLC -75.8% | SN12C renal -82.3% | UO-31 renal -98.4% | TK-10 renal -52.4% | ACHN renal -100% | A498 renal -95.9% | CCRF-CEM leukemia -3.54% | MOLT-4 leukemia -46.6%

C=C1C(=O)O[C@H]2[C@H]1CC/C(COC(=O)CCCCCC(=O)OC/C1=C/CC[C@@]3(C)O[C@H]3[C@H]3OC(=O)C(=C)[C@@H]3CC1)=C\CC[C@@]1(C)O[C@@H]21
inactive: SK-MEL-2 melanoma 55.7% | EKVX NSCLC 19.9% | A498 renal 90.5%
active: SN12C renal 0.951% | UO-31 renal -32.1% | TK-10 renal 7.18% | ACHN renal -25.7% | CCRF-CEM leukemia 4.16% | MOLT-4 leukemia 0.768%

CCCC1C(C(=O)OCC)=C(N)Oc2cc(O)ccc21 (stereo not given)
inactive: SK-MEL-2 melanoma 99% | EKVX NSCLC 80.6% | SN12C renal 103% | UO-31 renal 70.7% | TK-10 renal 105% | ACHN renal 94.1% | A498 renal 109% | CCRF-CEM leukemia 99.7% | MOLT-4 leukemia 89%

COc1cc(C2NC(c3cc(OC)c(OC)c(OC)c3)C(C#N)(C#N)C2(C#N)C#N)cc(OC)c1OC (stereo not given)
inactive: SK-MEL-2 melanoma 101% | EKVX NSCLC 97.6% | SN12C renal 100% | UO-31 renal 83.8% | TK-10 renal 103% | ACHN renal 97.7% | A498 renal 107% | CCRF-CEM leukemia 136% | MOLT-4 leukemia 96.8%

Cc1cc(C(=O)Nc2ncnc3nc[nH]c23)no1
inactive: SK-MEL-2 melanoma 131% | EKVX NSCLC 103% | SN12C renal 93.8% | UO-31 renal 80.5% | TK-10 renal 118% | ACHN renal 99.8% | A498 renal 110% | CCRF-CEM leukemia 86.4% | MOLT-4 leukemia 91.7%

COC(=O)CCCCCCCCC1(C)C=CC(C(C)O)=CC1 (stereo not given)
inactive: SK-MEL-2 melanoma 104% | EKVX NSCLC 102% | SN12C renal 103% | UO-31 renal 100% | TK-10 renal 92.2% | ACHN renal 114% | A498 renal 96.1% | CCRF-CEM leukemia 99.7% | MOLT-4 leukemia 97.8%

COc1ccc2c(c1)c(CC(=O)NCCOCCOCC(=O)Nc1ccc(OC)c(C(N)=O)c1O)c(C)n2C(=O)c1ccc(Cl)cc1
inactive: SK-MEL-2 melanoma 89% | EKVX NSCLC 94.4% | SN12C renal 101% | UO-31 renal 74.4% | TK-10 renal 100% | ACHN renal 109% | A498 renal 86.6% | CCRF-CEM leukemia 107% | MOLT-4 leukemia 74.7%
